Results filed as inconclusive are left out. The source made the active and inactive calls. Unless noted, calls follow the shape of the dose curve; as a rule, active = well fitted curve in the direction sought with a large enough effect; inconclusive = small, poorly fitted or top-dose-only effect, or another doubt; inactive = no such curve, though single readings can be large; an effect the other way counts as inactive or inconclusive.
What was measured:
[1] = Cell Viability - BJ (AID 421; calls by dose curve;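 also: potency is read from the fitted curve at half-maximal effect; cells exposed to compound for 40 hours at 37 °C before readout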); conditions: BJ fibroblast viability, qHTS
Method in brief: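 Normal human BJ foreskin fibroblasts, 1500/well in complete medium, treated 40 hr at 37 °C. Cellular ATP by CellTiter-Glo luminescence; normalized to DMSO and 100 uM tamoxifen, AC50 from Hill fit.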

[2] = Cell Viability - Hek293 (AID 427;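 active = compounds whose dose-response curve shows a full or clear partial loss of cell viability, called from curve shape rather than a numeric limit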;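 also: potency is read from the fitted curve at half-maximal effect; cells exposed to compound for 40 hours at 37 °C before reading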); conditions: qHTS
Method in brief: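 HEK293 cells in complete medium were exposed to compound for 40 hr at 37 °C, then cellular ATP was read by CellTiter-Glo luminescence. Data were normalized to DMSO (basal) and 100 uM tamoxifen (100% inhibition), and AC50 came from Hill fits.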

[3] = Cell Viability - HepG2 (AID 433; calls by dose curve;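 also: potency is read from the fitted curve at half-maximal effect; potency for ATP loss meaning cytotoxicity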); conditions: qHTS
Method in brief: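 In this qHTS format, a 40 h, 37 °C compound incubation of HepG2 cells in complete medium precedes a 20 min CellTiter-Glo step at room temperature. Tamoxifen and doxorubicin serve as positive controls; Hill-equation fits yield AC50.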

[4] = Cell Viability - MRC5 (AID 434; calls by dose curve;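 also: potency is read from the fitted curve at half-maximal effect; potency reflects cytotoxicity seen as loss of intracellular ATP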); conditions: MRC5 lung fibroblast viability, qHTS
Method in brief: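 AC50 values come from Hill-equation fits of intracellular ATP loss, measured by CellTiter-Glo luminescence. Normal lung fibroblasts (MRC5) had 40 hr compound treatment at 37 C, normalized between DMSO and 100 uM tamoxifen.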

[5] = molecular target: Mitogen-activated protein kinase 10 (Mus musculus) (UniProt Q61831); experiment: JNK3 AlphaScreen Assay (AID 530; active = well fitted curve in either direction with a large enough effect, not every such curve was filed as active;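 also: kinase came from lysate of stimulated human HepG2 cells; signal reports phosphorylation of biotinylated GST-cJun 1-79 at Ser73 with 10 µM ATP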); conditions: JNK3 lysate, c-Jun phosphorylation; series mostly up to 57.1 µM
Method in brief: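 Kinase buffer: 20 mM Tris-HCl pH 7.6, 10 mM MgCl2, 1 mM DTT, 0.1 mM Na3VO4, 0.01% Tween-20; ATP 10 uM. Substrate biotin-GST-cJun(1-79), enzyme from activated HepG2 lysates. Detection by Ser73 phospho-antibody AlphaScreen.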

[6] = Cell Viability - HUV-EC-C (AID 542); conditions: HUV-EC-C endothelial cell viability, qHTS; series mostly up to 92.2 µM; also: nearly all actives have a fitted effect of over 35% in size
Method in brief: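 Luminescent ATP read-out (CellTiter-Glo, 20 min room temperature) after 40 hr compound treatment of HUV-EC-C cells at 37 °C. Concentration-response data fitted with the standard Hill equation to give AC50; tamoxifen and doxorubicin served as positive controls.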

[7] = Cell Viability - SH-SY5Y (AID 544); conditions: SH-SY5Y neuroblastoma cell viability; series mostly up to 92.2 µM; also: nearly all actives have a fitted effect of over 55% in size
Method in brief: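 SH-SY5Y, 1500 cells/well, 5 hr pre-incubation 37 °C; cpd 40 hr 37 °C; CellTiter-Glo 20 min RT; luminescence (ATP) read. qHTS concentration-response, Hill fit → AC50. Tamoxifen, doxorubicin as positive controls.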

[8] = Cell Viability - Mesenchymal (AID 546); conditions: mesenchymal cells viability, qHTS; series mostly up to 91.7 µM;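 also: cells exposed to compound for 40 hours before reading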
Method in brief: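 CellTiter-Glo luminescence (intracellular ATP, 20 min room temperature) after 40 hr compound exposure at 37 °C of 1000 glomerulus-derived human kidney mesenchymal cells/well; AC50 values obtained by fitting qHTS concentration-response data to the Hill equation.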

[9] = Cellular Toxicity (caspase-3) HepG2 (AID 654); conditions: HepG2 caspase-3 activation, luminescence, 0% = DMSO only, 100% = tamoxifen; series mostly up to 92.2 µM;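 also: cells exposed to compound for 16 hours before reading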
Method in brief: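 Luminescent Caspase-Glo 3/7 readout after 16 hr compound exposure of human hepatocellular carcinoma HepG2 cells at 37 °C; qHTS concentration-response, normalized DMSO = 0%, 100 uM tamoxifen = 100%; AC50 by standard Hill equation.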

[10] = Cellular Toxicity (caspase-3) Jurkat (AID 655); conditions: Jurkat caspase-3 activation, luminescence, DMSO = 0%, tamoxifen = 100%; series mostly up to 92.2 µM;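 also: cells exposed to compound for 16 h at 37 °C before reading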
Method in brief: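 qHTS in human Jurkat T-cell leukemia line: 16 hr compound treatment at 37 °C, caspase-3/7 activity measured by Caspase-Glo luminescence. AC50 derived from Hill equation.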

[11] = Cellular Toxicity (caspase-3) HUV-EC-C (AID 656); conditions: HUV-EC-C cells, caspase-3 activation (apoptosis), vehicle = 0, 100 µM tamoxifen = 100%; series mostly up to 92.2 µM
Method in brief: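 Concentration-dependent caspase 3/7 induction was assessed in HUV-EC-C cells exposed for 16 hours. Data scaled between DMSO and tamoxifen (100 uM) controls.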

[12] = Cellular Toxicity (caspase-3) SHSY5Y (AID 657); conditions: SH-SY5Y caspase-3 activation, DMSO zero, 10 µM staurosporine = 100%; series mostly up to 91.7 µM;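 also: cells exposed to compound for 16 hours at 37 °C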
Method in brief: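 Readout: caspase-cleaved peptide-aminoluciferin substrate driving luciferase light in SH-SY5Y neuroblastoma cells after 16 h treatment. Response normalized to DMSO and 10 uM staurosporine controls.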

[13] = Cellular Toxicity (caspase-3) BJ (AID 658); conditions: BJ fibroblasts, luminescence, normalized: DMSO 0%, staurosporine 100%; series mostly up to 91.7 µM
Method in brief: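 Caspase-Glo 3/7 luminescence, read 1 hr after reagent at room temperature, in normal BJ fibroblasts exposed 16 hours at 37 °C. AC50 values from Hill-equation concentration-response, scaled between DMSO basal and 10 uM staurosporine as 100%.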

[14] = Cellular Toxicity (caspase-3) MRC-5 (AID 659); conditions: MRC-5 cells, luminescence, normalized: DMSO 0%, 10 µM staurosporine 100%; series mostly up to 91.7 µM
Method in brief: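 Luminescent Caspase-Glo 3/7 read-out (1 h, room temperature) after a 16 h, 37 °C compound exposure of MRC-5 lung fibroblasts at 1500 cells/well. Concentration-response AC50 from Hill equation; 0% DMSO, 100% 10 uM staurosporine.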

[15] = Cellular Toxicity (caspase-3) Mesangial (AID 660); conditions: mesangial cells, normalized: DMSO 0%, 100 µM tamoxifen 100%; series mostly up to 91.7 µM;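 also: combined caspase 3 and 7 activity read by Caspase-Glo luminescence; cells exposed to compound for 16 h before the caspase read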
Method in brief: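 Luminescent Caspase-Glo 3/7 readout (aminoluciferin substrate cleavage, 20 min RT) after 16 h compound exposure at 37 °C of normal human mesangial cells. Signal increase normalized between DMSO basal and 100 uM tamoxifen; Hill-equation AC50.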

[16] = Cellular Toxicity (caspase-3) SK-N-SH (AID 661); conditions: SK-N-SH caspase-3 activation, qHTS, DMSO as zero, staurosporine as full; series mostly up to 91.7 µM
Method in brief: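 Luminescent Caspase-Glo 3/7 read-out after 16 hr compound exposure of SK-N-SH neuroblastoma cells at 37 °C. Signal increase normalized to DMSO (basal) and 10 uM staurosporine (100%); AC50 from Hill equation fits of qHTS concentration-response data.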

[17] = Cellular Toxicity (caspase-3) H-4-II-E (AID 663); conditions: H-4-II-E rat hepatoma, scaled: DMSO 0%, 100 µM tamoxifen 100%; series mostly up to 92.2 µM;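 also: cells exposed to compound for 16 hr before readout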
Method in brief: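 Caspase 3/7 activation measured by luminescent aminoluciferin substrate cleavage after 16 hr compound treatment of H-4-II-E cells in complete medium. Increase normalized between DMSO (basal) and 100 uM tamoxifen (100%); Hill-equation AC50 from concentration-response.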

[18] = Cellular Toxicity (caspase-3) Hek293 (AID 664); conditions: HEK293 caspase-3 activation, DMSO = 0%, 100 µM tamoxifen = 100%; series mostly up to 92.2 µM;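 also: cells exposed to compound for 16 h at 37 °C before readout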
Method in brief: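 Luminescent Caspase-Glo 3/7 readout (aminoluciferin release) in HEK293 cells after 16 h compound treatment, 37 °C. Normalization: DMSO = basal, 100 uM tamoxifen = 100% stimulation. Concentration-response fitted with standard Hill equation for AC50.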

[19] = Cellular Toxicity (caspase-3) N2a (AID 665); conditions: N2a cells, luminescence, normalized: DMSO 0%, 10 µM staurosporine 100%; series mostly up to 92.2 µM;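 also: compound exposure lasted 16 h at 37 °C before readout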
Method in brief: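 Luminescent Caspase-Glo 3/7 readout in N2a mouse neuroblastoma cells after 16 h compound exposure at 37 °C. Signal scaled to DMSO (basal) and 10 uM staurosporine (100%). Concentration-response fitted with Hill equation for AC50.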

[20] = molecular target: Cytochrome P450 3A4 (Homo sapiens) (UniProt P08684); experiment: qHTS Assay for Inhibitors and Substrates of Cytochrome P450 3A4 (AID 884); conditions: recombinant CYP3A4, Luciferin-PPXE luminescence; series mostly up to 57.1 µM; also: nearly all actives have a fitted effect of over 50% in size
Chain of Cytochrome P450 3A4 (Homo sapiens) (P08684 whole entry, looked up): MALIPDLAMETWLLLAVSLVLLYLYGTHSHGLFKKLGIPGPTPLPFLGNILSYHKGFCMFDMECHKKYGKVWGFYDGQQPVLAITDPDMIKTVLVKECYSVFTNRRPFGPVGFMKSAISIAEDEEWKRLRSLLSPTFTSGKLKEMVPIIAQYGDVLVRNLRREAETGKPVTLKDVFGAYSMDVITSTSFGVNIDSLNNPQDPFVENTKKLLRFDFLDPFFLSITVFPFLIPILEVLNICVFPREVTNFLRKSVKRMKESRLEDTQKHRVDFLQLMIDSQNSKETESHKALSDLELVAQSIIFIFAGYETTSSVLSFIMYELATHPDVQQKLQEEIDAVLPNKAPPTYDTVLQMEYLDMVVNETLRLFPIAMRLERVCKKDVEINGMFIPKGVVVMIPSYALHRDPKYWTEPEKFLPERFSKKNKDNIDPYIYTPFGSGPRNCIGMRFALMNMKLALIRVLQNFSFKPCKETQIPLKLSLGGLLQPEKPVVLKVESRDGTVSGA
Method in brief: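 Luminescent readout of luciferin produced by CYP3A4 (20 nM) dealkylation of Luciferin-PPXE, 25 uM (its KM). NADPH-driven reaction ran 60 min at RT after 10 min compound preincubation; data scaled to 57 uM ketoconazole as 100% inhibition.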

Measured: Potency

O=C(Nc1ccccc1)Nc1ccccc1
inactive: [1] > 92 µM | [2] > 92 µM | [3] > 92 µM | [4] > 92 µM | [5] | [6] | [7] | [8] | [9] | [10] | [11] | [12] | [13] | [14] | [15] | [16] | [17] | [18] | [19] | [20]

Source: PubChem BioAssay (NCATS)
